Only some compounds are listed: those with a hit (about 0.87% of all), similar ones and a draw of the others.
FEN1 inh-1 = qHTS Assay for the Inhibitors of Human Flap endonuclease 1 (FEN1); Recombinant FEN1 flap cleavage, fluorescence, 15 min; AID 588795, 2011; Potency, µM (highest dose often 114 µM), most hits filed as inhibitors; P39748; 390,000 tested, 0.35% active; further: nearly all actives have a fitted effect of over 65% in size
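Quantitative HTS format: each compound was titrated, incubated with 10 nM nuclease for 15 min at room temperature, then challenged with flap substrate at 50 nM final. Signal change over 15 min gave concentration–effect curves.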
BLM helicase inh-1 = qHTS Assay for Inhibitors of Bloom's syndrome helicase (BLM). AID 2528, 2010. 350,000 tested, 0.2% active. recombinant BLM DNA unwinding, fluorescence dequenching. Potency, µM (top dose mostly 56.1 µM), hits mostly inhibitors; further: nearly all actives have a fitted effect of over 35% in size
APE1 inh = qHTS Assay for Inhibitors of the Human Apurinic/apyrimidinic Endonuclease 1 (APE1) | DNA repair nuclease/redox regulator APEX1 (Homo sapiens), P27695 | recombinant APE1, TAMRA/BHQ-2 abasic DNA cleavage fluorescence | Potency, µM (series often up to 65.8 µM), usual class: inhibitors | 350,000 tested, 0.35% active | AID 2517, 2012; further: nearly all actives have a fitted effect of over 55% in size
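Compound pre-exposure to 0.75 nM APE1, 15 min at ambient temperature. Reaction initiated with 50 nM TAMRA/BHQ-2 THF substrate, read immediately in kinetic mode, 525 nm excitation, 598 nm emission.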
WRN helicase inh-1 = qHTS for Inhibitors of WRN Helicase; 360,000 tested, 0.46% active; AID 651768, 2012; WRN helicase unwinding, fluorescent forked duplex, kinetic; Potency, µM (series often up to 114 µM), actives largely listed as inhibitors; Bifunctional 3'-5' exonuclease/ATP-dependent helicase WRN (Homo sapiens), Q14191; further: nearly all actives have a fitted effect of over 55% in size
Target sequence (Q14191 whole entry, looked up): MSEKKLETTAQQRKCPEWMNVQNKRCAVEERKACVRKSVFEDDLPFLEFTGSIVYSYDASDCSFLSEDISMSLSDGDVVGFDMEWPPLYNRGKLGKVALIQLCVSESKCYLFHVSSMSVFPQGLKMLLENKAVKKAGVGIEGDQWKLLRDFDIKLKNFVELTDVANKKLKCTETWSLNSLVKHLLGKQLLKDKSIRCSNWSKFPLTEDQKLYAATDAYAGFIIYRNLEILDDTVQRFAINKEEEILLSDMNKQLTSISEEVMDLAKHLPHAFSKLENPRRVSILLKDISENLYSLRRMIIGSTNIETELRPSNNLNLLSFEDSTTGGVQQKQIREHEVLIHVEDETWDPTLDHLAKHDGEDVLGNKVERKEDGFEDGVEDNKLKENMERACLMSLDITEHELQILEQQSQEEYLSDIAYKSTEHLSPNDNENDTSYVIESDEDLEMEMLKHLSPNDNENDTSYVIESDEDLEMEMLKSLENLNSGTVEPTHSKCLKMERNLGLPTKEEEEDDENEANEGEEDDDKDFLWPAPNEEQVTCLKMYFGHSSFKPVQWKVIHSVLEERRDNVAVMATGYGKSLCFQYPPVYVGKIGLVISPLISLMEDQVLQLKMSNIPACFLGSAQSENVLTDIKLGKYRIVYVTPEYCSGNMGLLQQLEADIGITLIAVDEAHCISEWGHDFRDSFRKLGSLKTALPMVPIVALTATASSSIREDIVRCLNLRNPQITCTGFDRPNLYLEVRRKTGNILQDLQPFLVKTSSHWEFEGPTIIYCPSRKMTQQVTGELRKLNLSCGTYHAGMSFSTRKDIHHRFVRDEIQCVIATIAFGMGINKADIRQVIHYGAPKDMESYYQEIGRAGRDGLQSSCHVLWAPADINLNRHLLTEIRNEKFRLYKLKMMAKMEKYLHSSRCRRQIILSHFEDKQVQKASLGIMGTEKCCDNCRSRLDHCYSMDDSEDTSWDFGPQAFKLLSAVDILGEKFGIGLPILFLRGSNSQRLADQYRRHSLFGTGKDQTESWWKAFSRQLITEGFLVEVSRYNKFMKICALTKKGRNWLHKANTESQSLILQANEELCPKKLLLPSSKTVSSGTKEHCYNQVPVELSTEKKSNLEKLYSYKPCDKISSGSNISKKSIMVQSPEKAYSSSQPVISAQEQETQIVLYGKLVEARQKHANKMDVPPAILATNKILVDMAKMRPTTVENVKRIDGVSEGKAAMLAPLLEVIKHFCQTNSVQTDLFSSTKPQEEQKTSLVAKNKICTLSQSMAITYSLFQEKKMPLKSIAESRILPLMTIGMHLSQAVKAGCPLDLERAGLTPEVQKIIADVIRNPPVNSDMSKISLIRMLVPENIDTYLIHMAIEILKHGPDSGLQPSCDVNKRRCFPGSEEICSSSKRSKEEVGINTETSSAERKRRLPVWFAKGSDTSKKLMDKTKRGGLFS
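Kinetic fluorescence helicase assay: unwinding of a quenched forked DNA duplex (100 nM final) with 2 mM ATP final raises red fluorescence (525/598 nm). Compounds sat 15 min at room temperature with 20 nM WRN beforehand.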
RECQ1 inh = qHTS Assay for Inhibitors of RecQ-Like Dna Helicase 1 (RECQ1); AID 2549, 2010; 240,000 tested, 0.54% active; RECQ1 DNA unwinding, red fluorescence kinetic read; ATP-dependent DNA helicase Q1 (Homo sapiens), P46063; Potency, µM (highest dose often 57.3 µM), most hits filed as inhibitors; further: nearly all actives have a fitted effect of over 30% in size
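RECQ1T1 50 nM; forked duplex (20 bp + 30-nt ss tails) 200 nM, ATP 2 mM final; pH 8.0, 2 mM MgCl2, 2.5 ug/ml poly(dI-dC); 15 min compound preincubation; discontinuous kinetic read over 2 h at RT.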
FEN1 inh-2 = qHTS Assay for the Inhibitors of FEN1: Confirmatory Assay for Cherry-picked Compounds | shares compounds with FEN1 inh-1 | FEN1 flap cleavage, TAMRA/BHQ2 fluorogenic DNA substrate | Potency, µM, hits mostly inhibitors | 880 tested, 79% active | AID 720498, 2013; further: nearly all actives have a fitted effect of over 60% in size
WRN helicase inh-2 = qHTS for Inhibitors of WRN Helicase: Confirmatory Assay for Cherry-picked Compounds; AID 720497, 2013; 610 tested, 63% active; Potency, µM (doses to about 57.1 µM), actives largely listed as inhibitors; shares compounds with WRN helicase inh-1; WRN helicase DNA unwinding, fluorescence kinetic; further: nearly all actives have a fitted effect of over 65% in size
TO DNA binding = qHTS for Inhibitors of WRN Helicase: Thiazole Orange DNA Binding Counterscreen. 610 tested, 10% active. AID 720499, 2013. thiazole orange DNA binding displacement, fluorescence. Potency, µM (highest dose often 57.1 µM), usual class: inhibitors. shares compounds with WRN helicase inh-1;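 further: drop in dye fluorescence marks compound binding to DNA; nearly all actives have a fitted effect of over 60% in size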
BLM helicase inh-2 = qHTS for Inhibitors of WRN Helicase: BLM Helicase Counterscreen for WRN Inhibitors. shares compounds with WRN helicase inh-1. Recombinant BLM helicase DNA unwinding, red fluorescence. Potency, µM (top dose mostly 57.1 µM), most hits filed as inhibitors. 610 tested, 60% active; further: nearly all actives have a fitted effect of over 60% in size
Hits are given with their value; 0 = inactive; ? = inconclusive; - = no result shown; [ ] = another dose, or the depositor's remark. The call rests on the fitted dose curve; in most records, active means well fitted curve in the direction sought with a large enough effect; inconclusive means small, poorly fitted or top-dose-only effect, or another doubt; inactive means no such curve, though single readings can be large; an effect the other way counts as inactive or inconclusive.

SMILES | FEN1 inh-1 | BLM helicase inh-1 | APE1 inh | WRN helicase inh-1 | RECQ1 inh | FEN1 inh-2 | WRN helicase inh-2 | TO DNA binding | BLM helicase inh-2
CCOc1cc(C=C2C(=O)NC(=O)NC2=O)ccc1OCC(=O)N1CCOCC1 | 0 | 0 | 0 | ? | 0 | - | 0 | 0 | 0
Clc1ccc(COC(Cn2ccnc2)c2ccc(Cl)cc2Cl)cc1 (stereo unspecified) | ? | 0 | ? | 0 | ? | - | - | - | -
O=C1NC(=S)N(C2CC2)C(=O)/C1=C/c1ccc2c(c1)CCN2CCCCl | ? | ? | ? | 2.99µM | ? | 75.7 | 12.1µM | ? | 7.64µM
O=C1NC(=O)C(=Cc2ccc(OCCOc3ccc([N+](=O)[O-])cc3)cc2)C(=O)N1 | ? | 0 | 0 | 0[11.6 µM] | 0 | - | - | - | -
CCN1/C(=C/C=C/C2=[N+](CC)c3ccccc3C2(C)C)C(C)(C)c2ccccc21 | - | - | - | 4.74µM | - | 67.5 | 21.5µM | 0 | 21.5µM
C=Cc1cc(OC)c2c(c1)c(=O)oc1c2cc(OC)c2c(O)ccc(C3OC(C)C(O)C(C)(O)C3O)c21 (stereo unspecified) | 1.26µM | - | - | 10µM | - | 1.69 | - | - | -
ClC(Cl)(Cl)C(Cl)(Cl)Cl | - | - | 0 | - | 0 | - | - | - | -
O=C1NC(=O)N(Cc2ccccc2)C(=O)/C1=C\C=C\c1ccco1 | ? | ? | ? | 50.1µM | ? | ? | - | - | -
CCOC(=O)C1OC1(C)c1ccccc1 (stereo unspecified) | - | - | 0 | - | 0 | - | - | - | -
CCOC(=O)c1ccc(N=Cc2c(O)n(-c3ccc(OC)cc3)c(=S)[nH]c2=O)cc1 | ? | 0 | 0 | ? | 0 | 9.53 | - | - | -
COC1C(O)C(C)OC(OC2C(Oc3cccc4c(O)c5c(=O)oc6ccc(C)c7c(=O)oc(c34)c5c67)OC(C)C(O)C2O)C1O (stereo unspecified) | 1.78µM | - | - | ? | - | 6.01 | 19.2µM | ? | 0
COc1ccc(N=Cc2c(O)n(-c3ccc(C)cc3)c(=O)[nH]c2=O)cc1 | 0 | 0 | 0 | 0 | 0 | - | - | - | -
CN(C)CC(C(=O)Cc1ccccc1)c1ccccc1 (stereo unspecified) | 0 | - | - | 44.7µM | - | - | 0.304µM | 0 | ?
CCN(CCCl)c1cc(CN(C)C)cc(NC(=O)c2ccc(C(=O)Nc3cc(CN(C)C)cc(N(CC)CCCl)c3)cc2)c1 | ? | - | - | ? | - | - | 21.5µM | 0 | ?
CCn1cc2nc(SCc3cccc(C(F)(F)F)c3)n(Cc3ccc(OC)cc3)c(=O)c2n1 | ? | 0 | - | - | - | - | - | - | -
O=[N+]([O-])c1ccccc1-c1ccccc1 | - | - | 0 | - | 0 | - | - | - | -
Nn1cnnc1 | - | - | 0 | - | 0 | - | - | - | -
O=C1CC=C2C3CC4N(CCC45c4cc(O)c(O)cc4N1C25)CC3=CCBr (stereo unspecified) | ? | - | - | 28.2µM | - | - | 19.2µM | 0 | 5.41µM
Cc1ccc(S(=O)(=O)Oc2ccccc2C=C2C(=O)N(C)C(=O)N(C)C2=O)cc1 | 0 | 0 | 0 | 44.7µM | - | - | 0 | 0 | 0
O=C(Cl)/C=C/C(=O)Cl | - | - | 0 | - | 0 | - | - | - | -
Cc1cc(/C=C2\C(=O)NC(=O)N(Cc3ccccc3)C2=O)c(C)n1-c1ccc(Cl)c(C(=O)O)c1 | 79.4µM | 0 | ? | 28.2µM | 35.5µM | ? | 6.81µM | 0 | 1.92µM
CSc1ncc(/C=C2/C(=O)NC(=O)N(C)C2=O)cn1 | 0 | 0 | 0 | ? | ? | - | - | - | -
O=[N+]([O-])c1c(Cl)c(Cl)cc(Cl)c1Cl | - | - | 0 | - | 0 | - | - | - | -
NC1CCCC[C@@H]1N (stereo partly specified) | - | 0 | 0 | - | 0 | - | - | - | -
COc1cccc(OC)c1-c1nn2c(-c3n[nH]c4c3CCC4)nnc2s1 | ? | - | - | - | - | ? | ? | ? | ?
COc1cc(C=C2C(=O)NC(=O)NC2=O)ccc1OS(=O)(=O)c1ccccc1[N+](=O)[O-] | 0 | 0 | 0 | 28.2µM | - | - | 0 | 0 | 0
CCC12CCN(C)CC1Oc1c(C)cccc12 (stereo unspecified) | - | - | 0 | - | - | - | - | - | -

High-throughput results as filed in PubChem.
